The text below walks through data of PubChem BioAssay (Tox21).

Values joined by “and” are separate entries in the source; they are usually repeats but may differ in a detail not shown here. Equal entries are not always repeated. Records with an inconclusive call do not appear. Some structures have more than one record in an assay (separate samples or runs), and their calls can disagree. Active and inactive are the calls of the source. Unless noted, calls follow the shape of the dose curve; as a rule, active = well fitted curve in the direction sought with a large enough effect in the repeat runs; inconclusive = weak or mixed curves; inactive = no such curve, though single readings can be large; an effect the other way counts as inactive or inconclusive.

The nature of test [1]: Caspase-3/7 induction in CHO-K1 cells by small molecules, qHTS assay (AID 1346980). Also: nearly all actives have a fitted effect of over 15% in size. The method, boiled down: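 Wild-type CHO-K1 cells exposed to compounds for 17hr at 37 C, 5% CO2. Caspase-3/7 activity then measured by Caspase-Glo 3/7 luminescence after 30min at room temperature.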
In general terms: In qHTS, concentration-response curves come from the screen itself.

The nature of test [2]: Caspase-3/7 induction in HepG2 cells by small molecules, qHTS cell viability counter screen (AID 1346981). Also: series mostly up to about 92 µM; nearly all actives have a fitted effect of over 30% in size. Put shortly:
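Treatment of HepG2 cells with DMSO-delivered compounds ran 16 hr at 37 C following a 5-hr pre-incubation of 2,000 cells/well. CellTiter-Fluor fluorescence, read after 1 hr, served as the viability measure in a qHTS format.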

In test [3] the target is Nuclear receptor subfamily 1 group I member 2 (Homo sapiens) (UniProt O75469). Kind of test: Human pregnane X receptor (PXR) small molecule agonists, qHTS assay (AID 1346982). Also: nearly all actives have a fitted effect of over 35% in size. Also: potency is read from the fitted curve at half-maximal effect. Put shortly: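 Stable HepG2 line reporting PXR-mediated CYP3A4 expression via luciferase. Treatment: 24 hr with compounds in DMSO at 37 C. Detection: ONE-Glo luminescence.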
Chain of Nuclear receptor subfamily 1 group I member 2 (Homo sapiens) (O75469 whole entry, looked up): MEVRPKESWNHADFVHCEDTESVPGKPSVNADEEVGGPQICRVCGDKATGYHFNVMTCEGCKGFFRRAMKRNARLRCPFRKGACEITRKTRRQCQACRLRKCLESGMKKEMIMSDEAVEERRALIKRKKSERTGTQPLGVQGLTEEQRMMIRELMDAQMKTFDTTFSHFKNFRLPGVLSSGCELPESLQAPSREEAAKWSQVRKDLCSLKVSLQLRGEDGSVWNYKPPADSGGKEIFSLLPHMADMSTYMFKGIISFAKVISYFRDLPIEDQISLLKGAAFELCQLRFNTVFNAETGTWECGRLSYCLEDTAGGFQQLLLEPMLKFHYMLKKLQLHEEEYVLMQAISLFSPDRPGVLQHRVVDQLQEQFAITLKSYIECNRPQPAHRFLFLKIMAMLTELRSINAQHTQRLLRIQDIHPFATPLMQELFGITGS
Test [4] deals with Acetylcholinesterase (Homo sapiens) (UniProt P22303). Kind of test: Acetylcholinesterase (AChE) small molecule antagonists: colormetric cell-based qHTS assay (AID 1347395; calls by dose curve; also: nearly all actives have a fitted effect of over 30% in size; also: potency is read from the fitted curve at half-maximal effect). Put shortly:
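After overnight attachment at 37 C, SH-SY5Y cells get 30 min compound exposure; detection cocktail (acetylthiocholine, DTNB) then incubates 90 min at 37 C, and absorbance reflects AChE-generated thiocholine.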

Test [5] shares this target. Kind of test: Acetylcholinesterase (AChE) small molecule antagonists: enzyme-based qHTS assay (AID 1347397; calls by dose curve; also: nearly all actives have a fitted effect of over 55% in size). The settings on record: Potency: AChE enzyme activity inhibition. The method, boiled down:
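Colorimetric DTNB read-out of thiocholine released from acetylthiocholine by recombinant human AChE (50 mU/mL as dispensed). Compounds were preincubated 30 min at RT before substrate/DTNB addition, with a 10 min RT reaction.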

The target is the same in test [6]. The test can be described thus: Acetylcholinesterase (AChE) small molecule antagonists: fluorescence cell-based qHTS assay (AID 1347398; calls by dose curve; also: nearly all actives have a fitted effect of over 50% in size). The settings on record: Potency: AChE activity. Put shortly: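 SH-SY5Y, 2,000 cells/well, attached overnight; cmpd 30 min 37 C; acetylthiocholine/Thiolite Green cocktail 40 min RT; fluorescence Ex/Em 490/520 nm.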
For test [7] the target is unchanged. The test can be described thus: Acetylcholinesterase (AChE) small molecule antagonists: enzyme-based qHTS assay with human liver microsomes (AID 1347399; calls by dose curve; also: nearly all actives have a fitted effect of over 60% in size). The settings on record: Potency: qHTS inhibition. Put shortly: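 Recombinant human AChE (50 mU/mL in the enzyme mix) and human liver microsomes (0.25 mg/mL final) were preincubated with compound and NADPH (0.25 mg/mL final) for 30 min at 37 C. Acetylthiocholine/DTNB was then added; thiocholine was read colorimetrically after 10 min at room temperature.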

In test [8] the target is Cytochrome P450 2D6 (Homo sapiens) (UniProt P10635). The test can be described thus: Cytochrome P450 Family 2 Subfamily D Member 6 (CYP2D6) small molecule antagonists: luciferase reporter qHTS assay (AID 1671196). Also: series mostly up to about 120 µM; nearly all actives have a fitted effect of over 50% in size. The method, boiled down:
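Chemicals tested for interference with CYP2D6 activity; proluciferin substrate, NADPH regeneration, 1 h at room temperature, luminescent detection.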
A general note: Reporter assays use an easily measured gene product as a stand-in for the process of interest.

The target in test [9] is Cytochrome P450 2C19 (Homo sapiens) (UniProt P33261). Kind of test: Cytochrome P450 Family 2 Subfamily C Member 19 (CYP2C19) small molecule antagonists: luciferase reporter qHTS assay (AID 1671197). Also: nearly all actives have a fitted effect of over 65% in size. Also: potency is read from the fitted curve at half-maximal effect. The method, boiled down:
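Quantitative high-throughput screen of the Tox21 library using CYP2C19 with proluciferin substrate. Reaction: NADPH regeneration, 37C, 1 h, after 10 min compound preincubation at room temperature. Readout: luminescence.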

Test [10] concerns the target Cytochrome P450 2C9 (Homo sapiens) (UniProt P11712). Kind of test: Cytochrome P450 Family 2 Subfamily C Member 9 (CYP2C9) small molecule antagonists: luciferase reporter qHTS assay (AID 1671198). Also: nearly all actives have a fitted effect of over 50% in size. Also: potency is read from the fitted curve at half-maximal effect. Put shortly: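 P450-Glo proluciferin substrate with CYP2C9 enzyme; 10 min RT preincubation, then NADPH regeneration 1 h at 37C; luciferin detection reagent 20 min RT, luminescence in relative luminescence units.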

The target in test [11] is Cytochrome P450 1A2 (Homo sapiens) (UniProt P05177). The test can be described thus: Cytochrome P450 Family 1 Subfamily A Member 2 (CYP1A2) small molecule antagonists: luciferase reporter qHTS assay (AID 1671199). Also: nearly all actives have a fitted effect of over 50% in size. Also: potency is read from the fitted curve at half-maximal effect. The method, boiled down:
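Read-out is luminescence from luciferin detection reagent (20 min) proportional to CYP1A2 activity; compounds in DMSO preincubated 10 min with enzyme and proluciferin substrate, then NADPH regeneration solution, 1 h, room temperature.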

The target of test [12] is Cytochrome P450 3A4 (Homo sapiens) (UniProt P08684). Kind of test: Cytochrome P450 Family 3 Subfamily A Member 4 (CYP3A4) small molecule antagonists: luciferase reporter qHTS assay (AID 1671201). Also: nearly all actives have a fitted effect of over 50% in size. Also: potency is read from the fitted curve at half-maximal effect. The method, boiled down: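 CYP3A4 activity was followed with a P450-Glo proluciferin substrate. Test compounds in DMSO were preincubated 10 min; NADPH regeneration then ran 1 h, and light output was read 20 min after detection reagent.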
Chain of Cytochrome P450 3A4 (Homo sapiens) (P08684 whole entry, looked up): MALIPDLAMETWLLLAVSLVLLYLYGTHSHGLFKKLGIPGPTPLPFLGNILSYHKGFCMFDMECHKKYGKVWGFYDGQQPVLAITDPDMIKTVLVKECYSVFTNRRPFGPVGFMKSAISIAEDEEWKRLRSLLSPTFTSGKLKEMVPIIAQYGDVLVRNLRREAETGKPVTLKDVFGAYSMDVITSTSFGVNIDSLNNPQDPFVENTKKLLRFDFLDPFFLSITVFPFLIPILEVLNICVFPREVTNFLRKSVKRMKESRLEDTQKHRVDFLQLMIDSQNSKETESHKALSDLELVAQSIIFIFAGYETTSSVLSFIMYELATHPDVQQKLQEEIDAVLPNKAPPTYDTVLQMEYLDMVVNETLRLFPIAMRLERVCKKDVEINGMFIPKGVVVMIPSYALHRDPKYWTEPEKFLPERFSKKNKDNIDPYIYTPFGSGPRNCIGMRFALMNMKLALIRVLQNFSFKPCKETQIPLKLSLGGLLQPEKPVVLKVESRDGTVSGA

Test [13] deals with Nuclear receptor subfamily 1 group I member 2 (Rattus norvegicus) (UniProt Q9R1A7). Kind of test: Rat pregnane X receptor (rPXR) activation by small molecules, qHTS assay (AID 1346983). Also: nearly all actives have a fitted effect of over 20% in size. The settings on record: rPXR luciferase reporter cells, One-Glo luminescence, 24 h; stronger effect = higher value. Put shortly:
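Cell-based rPXR activation assay: rPXR cells, 2,000 per well, rested 5hr at 37 C, then exposed to compounds in DMSO for 24 hr at 37 C. Luciferase activity read by One-Glo luminescence after 30 min at room temperature.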

Test [14] concerns the target Nuclear receptor subfamily 1 group I member 2 (Homo sapiens) (UniProt O75469). Kind of test: CYP3A4 induction through human pregnane X receptor (PXR) by small molecules, qHTS assay (AID 1346984). Also: nearly all actives have a fitted effect of over 40% in size. Put shortly: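 After 24 h at 37C with compound, DPX-2 cells (HepG2, co-transfected PXR response element and CYP3A4 promoter-luciferase) got 3uM final P450-Glo Luciferin-IPA for 3 h; One-Glo luminescence followed.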

Test [15] shares this target. The test can be described thus: Human pregnane X receptor (PXR) activation by small molecules, qHTS assay (AID 1346985). Also: nearly all actives have a fitted effect of over 40% in size. The method, boiled down:
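DPX-2 cells (HepG2 co-transfected with a PXR response element and a CYP3A4-promoter luciferase construct) were seeded at 2,000 per well, rested 5 hr at 37C, then exposed to DMSO-dissolved compounds for 24 hr. Activation was read as luciferase luminescence.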

Test [16] concerns the target Voltage-gated inwardly rectifying potassium channel KCNH2 (Homo sapiens) (UniProt Q12809). The test can be described thus: Human Ether-a-go-go-Related Gene (hERG) channel small molecule antagonists: fluorescence cell-based qHTS assay (AID 1671200). The method, boiled down: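 In this thallium-flux screen, overnight-cultured U2OS cells bearing the channel are dye-loaded in darkness for an hour, rested 10 min at room temperature, and then monitored kinetically at 480/540 nm for two minutes post-stimulus.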
On the technique in general: hERG is a cardiac potassium channel; its block is linked to QT prolongation.
% is scaled to controls: 0 for no effect and ±100 for the full control effect.

Chain of Cytochrome P450 2C19 (Homo sapiens) (P33261 whole entry, looked up): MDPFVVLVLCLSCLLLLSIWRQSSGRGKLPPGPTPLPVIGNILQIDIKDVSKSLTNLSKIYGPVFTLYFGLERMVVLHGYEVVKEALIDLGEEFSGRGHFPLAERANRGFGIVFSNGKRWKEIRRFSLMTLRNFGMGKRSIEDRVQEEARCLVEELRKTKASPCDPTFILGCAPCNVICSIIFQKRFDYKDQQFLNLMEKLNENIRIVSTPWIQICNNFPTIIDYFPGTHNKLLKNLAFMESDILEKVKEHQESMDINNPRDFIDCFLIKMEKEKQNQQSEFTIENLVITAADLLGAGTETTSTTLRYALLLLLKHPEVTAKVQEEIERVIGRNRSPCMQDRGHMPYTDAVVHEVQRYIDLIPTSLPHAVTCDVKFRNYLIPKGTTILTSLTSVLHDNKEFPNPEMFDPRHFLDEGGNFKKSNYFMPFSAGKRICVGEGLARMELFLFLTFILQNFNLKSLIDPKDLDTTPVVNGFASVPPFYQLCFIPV
Chain of Cytochrome P450 2C9 (Homo sapiens) (P11712 whole entry, looked up): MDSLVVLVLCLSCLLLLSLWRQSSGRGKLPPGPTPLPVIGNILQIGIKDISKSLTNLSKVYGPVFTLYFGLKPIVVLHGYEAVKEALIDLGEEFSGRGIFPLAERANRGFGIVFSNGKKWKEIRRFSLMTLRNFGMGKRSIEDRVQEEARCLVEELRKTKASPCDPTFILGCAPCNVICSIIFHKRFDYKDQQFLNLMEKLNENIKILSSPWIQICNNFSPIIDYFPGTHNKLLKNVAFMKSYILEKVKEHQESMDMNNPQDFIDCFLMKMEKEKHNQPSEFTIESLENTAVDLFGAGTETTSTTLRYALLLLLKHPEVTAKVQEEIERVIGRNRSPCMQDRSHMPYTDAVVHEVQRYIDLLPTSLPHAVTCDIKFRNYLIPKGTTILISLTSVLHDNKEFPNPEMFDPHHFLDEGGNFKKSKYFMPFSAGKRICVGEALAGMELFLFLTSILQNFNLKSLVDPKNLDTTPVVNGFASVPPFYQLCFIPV
Chain of Cytochrome P450 2D6 (Homo sapiens) (P10635 whole entry, looked up): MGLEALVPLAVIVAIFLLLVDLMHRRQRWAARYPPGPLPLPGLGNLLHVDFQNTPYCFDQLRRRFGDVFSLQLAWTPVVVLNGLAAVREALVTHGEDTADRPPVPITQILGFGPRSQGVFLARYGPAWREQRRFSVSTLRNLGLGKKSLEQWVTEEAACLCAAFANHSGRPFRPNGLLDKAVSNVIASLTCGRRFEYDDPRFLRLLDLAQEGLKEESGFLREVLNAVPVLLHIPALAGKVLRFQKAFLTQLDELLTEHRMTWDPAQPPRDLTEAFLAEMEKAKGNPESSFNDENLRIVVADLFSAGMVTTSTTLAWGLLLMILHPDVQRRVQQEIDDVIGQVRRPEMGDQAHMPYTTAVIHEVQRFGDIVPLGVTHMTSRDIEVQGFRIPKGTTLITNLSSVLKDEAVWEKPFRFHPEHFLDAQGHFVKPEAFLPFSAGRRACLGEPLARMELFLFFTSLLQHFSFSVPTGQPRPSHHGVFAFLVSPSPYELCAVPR
Chain of Cytochrome P450 1A2 (Homo sapiens) (P05177 whole entry, looked up): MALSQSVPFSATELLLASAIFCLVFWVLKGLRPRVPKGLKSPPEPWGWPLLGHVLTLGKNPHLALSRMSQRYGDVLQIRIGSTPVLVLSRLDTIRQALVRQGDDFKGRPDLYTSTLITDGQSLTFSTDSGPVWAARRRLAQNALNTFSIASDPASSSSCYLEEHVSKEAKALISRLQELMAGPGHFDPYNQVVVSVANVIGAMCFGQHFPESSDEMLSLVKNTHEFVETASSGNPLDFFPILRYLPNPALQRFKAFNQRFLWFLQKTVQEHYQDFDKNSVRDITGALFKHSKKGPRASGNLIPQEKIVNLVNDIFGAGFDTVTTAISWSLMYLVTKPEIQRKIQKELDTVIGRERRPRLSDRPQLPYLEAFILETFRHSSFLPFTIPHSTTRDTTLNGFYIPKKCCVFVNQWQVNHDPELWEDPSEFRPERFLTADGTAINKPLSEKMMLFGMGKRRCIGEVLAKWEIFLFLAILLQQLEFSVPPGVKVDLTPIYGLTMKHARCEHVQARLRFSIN
Chain of Nuclear receptor subfamily 1 group I member 2 (Rattus norvegicus) (Q9R1A7 whole entry, looked up): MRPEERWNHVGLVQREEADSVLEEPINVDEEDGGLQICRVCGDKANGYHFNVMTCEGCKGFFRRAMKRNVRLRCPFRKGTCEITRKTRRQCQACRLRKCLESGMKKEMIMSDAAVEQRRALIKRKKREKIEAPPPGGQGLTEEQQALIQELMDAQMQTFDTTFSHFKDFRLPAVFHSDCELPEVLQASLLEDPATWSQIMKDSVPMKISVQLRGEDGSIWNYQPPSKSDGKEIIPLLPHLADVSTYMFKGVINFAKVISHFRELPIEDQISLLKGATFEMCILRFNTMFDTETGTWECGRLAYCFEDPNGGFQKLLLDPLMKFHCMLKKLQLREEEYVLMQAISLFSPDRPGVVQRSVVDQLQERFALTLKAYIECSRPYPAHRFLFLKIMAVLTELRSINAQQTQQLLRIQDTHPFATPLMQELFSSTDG
Chain of Acetylcholinesterase (Homo sapiens) (P22303 whole entry, looked up): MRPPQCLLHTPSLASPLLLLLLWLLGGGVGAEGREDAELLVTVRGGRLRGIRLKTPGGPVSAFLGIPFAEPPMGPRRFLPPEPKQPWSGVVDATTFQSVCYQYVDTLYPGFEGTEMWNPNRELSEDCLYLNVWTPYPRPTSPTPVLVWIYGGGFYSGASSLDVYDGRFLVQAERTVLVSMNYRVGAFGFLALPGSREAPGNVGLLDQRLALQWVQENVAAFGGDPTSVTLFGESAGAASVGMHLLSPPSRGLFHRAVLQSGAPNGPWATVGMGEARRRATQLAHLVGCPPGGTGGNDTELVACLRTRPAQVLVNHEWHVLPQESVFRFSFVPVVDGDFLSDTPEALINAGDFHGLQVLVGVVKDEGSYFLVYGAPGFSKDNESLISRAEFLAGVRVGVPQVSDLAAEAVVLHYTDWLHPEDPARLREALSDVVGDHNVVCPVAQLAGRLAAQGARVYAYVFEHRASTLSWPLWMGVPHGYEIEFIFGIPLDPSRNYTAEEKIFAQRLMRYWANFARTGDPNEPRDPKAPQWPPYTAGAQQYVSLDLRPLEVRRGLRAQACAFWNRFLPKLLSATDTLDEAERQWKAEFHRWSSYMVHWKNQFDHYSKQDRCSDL

As to `Cc1ccc([N+](=O)[O-])cc1C`, in test [1], the outcome was inactive. Further, the Potency entry in test [2], in [3], in test [4], in [5], in test [6] and in [7] was “inactive” each time. For the same compound, the Potency entry in test [8], in test [9], in [10], in test [11] and in test [12] was “inactive” each time.

As to `CCOC(=O)c1ccccc1C(=O)OCC`, the result in test [1] and in test [14] was inactive. Also, the Potency entry in test [2], in test [3], in test [15], in test [5], in test [6] and in test [7] was “inactive” in each case. Also, in test [12], the Potency result was “inactive”. Besides, in test [13], the max activation was -0.77% (inactive).

For `CC(C)(C)C(O)(CCc1ccc(Cl)cc1)Cn1cncn1` (configuration not stated), the outcome in [1] was inactive. Also, the Potency result in test [2], in test [4], in [5], in test [6], in test [7] and in test [16] was “inactive” each time. The Potency in test [3] is 27.6 µM (active) and 9.69 µM (active); in test [9], 640 nM (active) and 448 nM (active); in [12], 114 nM (active) and 200 nM (active).

Regarding `CCN(CC)c1ccccc1`, in test [1], the result was inactive. Further, the Potency result in [2], in [3], in test [4], in test [5], in test [6] and in test [7] was “inactive” in each case. In addition, the Potency entry in test [8], in [9], in test [11], in [16] and in test [12] was “inactive” each time.

For `CN1C(=O)CN=C(c2ccccc2)c2cc(Cl)ccc21`, the compound was classed as inactive in test [1].

For the compound `OC(O)C(Cl)(Cl)Cl`, the call in test [1] and in test [14] was inactive. In addition, the Potency entry in test [2], in test [3], in test [15], in test [9] and in test [12] was “inactive” throughout. Moreover, the max activation in test [13] is -1.41% (inactive).

As to `Nc1ccccc1C(=O)O`, the outcome in test [1] and in test [14] was inactive. For the same compound, the Potency result in [2], in [3], in test [15], in test [5], in test [6] and in test [9] was “inactive” in each case. Further, the Potency result in test [10], in [16] and in [12] was “inactive” throughout. The max activation in test [13] was -2.88% (inactive). For the same compound, the Potency in [11] was 40.1 µM (active) and inactive.

On to `CC1OC(C)OC(C)O1` (configuration not stated), for which the call in test [1] and in test [14] was inactive. The Potency entry in [2], in [3], in test [15], in test [5], in test [6] and in test [7] was “inactive” throughout. Moreover, the Potency entry in [8], in [9], in [16] and in [12] was “inactive” in each case. The max activation in test [13] is -1.58% (inactive) and 0.0541% (inactive).

For `c1cc2c3c(cccc3c1)CC2`, in [1], the outcome was inactive. For the same compound, the Potency result in test [2], in test [3], in [5], in [6], in test [7] and in test [10] was “inactive” throughout. Also, the Potency result in test [16] and in test [12] was “inactive” throughout. Also, the Potency is 36.5 µM (active) and inactive in test [4]; 45.9 µM (active) and inactive in [9].

For the compound `C#CC(C)(C)NC(=O)c1cc(Cl)cc(Cl)c1`, in [1], the result was inactive. Besides, the Potency entry in [2], in [4], in [5], in [6], in [8] and in test [16] was “inactive” throughout. Besides, the Potency in test [3] was 49 µM (active) and 30.6 µM (active); in test [9] it was 8.04 µM (active) and 39.9 µM (active); in test [10], 71.7 µM (active) and inactive; in [11], 5.07 µM (active) and 15.9 µM (active); in test [12] it was 20.2 µM (active) and 35.6 µM (active).
